Assay outcomes as filed in PubChem BioAssay.
KinaseGlo FLuc = blocks Kinase-Glo luciferase, a counter-screen artifact; Kinase-Glo luciferase, ATP luminescence, 8 min; Potency, µM (series often up to 38.3 µM), inactives show at the highest dose activity change, negative = inhibition, most hits filed as inhibitors; 200,000 tested, 0.28% active; AID 1379; further: on the % scale 0 is the no-effect control and ±100 the full control effect; nearly all actives have a fitted effect of over 60% in size
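Inhibition of Kinase-Glo luciferase light generation was assessed at 10 uM ATP in pH 7.2 imidazole buffer, with luminescence measured after eight minutes at ambient temperature.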
ELG1 genotox = genotoxicity induction in ELG1-luciferase HEK293T cells. 330,000 tested, 1.3% active. AID 504466. HEK293T ELG1-luciferase reporter, luminescence, 16 h. Potency, µM (doses to about 46 µM), inactives show at the top dose activity change, positive = activation, most hits filed as activators; further: % of control where 0% means no effect; nearly all actives have a fitted effect of over 60% in size
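ELG1-luciferase HEK293T cells, 2,000/well; compound pinned in; 16 hr, 37 °C, 5% CO2; ONE-Glo, 30 min RT; luminescence on CCD imager.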
SMN2 splice up = increases expression of the SMN2 splice variant; AID 1458; Potency, µM (top dose mostly 46.1 µM), for the others: top-dose activity change, positive = activation, most hits filed as activators; HEK293 SMN2-luciferase splicing reporter, luminescence, 30-36 h; 210,000 tested, 2.8% active; further: % of control where 0% means no effect; nearly all actives have a fitted effect of over 55% in size
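HEK293 cells carry an SMN2 […]–luciferase reporter in which exon 7 inclusion puts luciferase in frame. Cells were plated 10-12 h before compound addition, then incubated 30-36 h at 37C. ONE-Glo luminescence was read; sodium butyrate at 4.5 mM final served as control.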
NPC1 promoter act = activates the NPC1 promoter; 320,000 tested, 2.4% active; Huh7 NPC1 promoter luciferase reporter, 24 h; Potency, µM (series often up to 9.22 µM), for the others: at the highest dose activation, usual class: activators; further: % of control where 0% means no effect; nearly all actives have a fitted effect of over 60% in size
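Luminescence from an NPC1 promoter-driven luciferase reporter in stably transfected Huh7 cells was measured after 24 h compound treatment at 37 °C, followed by 10 min ambient incubation with luciferase detection reagent.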
FLuc counter = firefly luciferase modulation, counter-screen for miR-21 project; purified FLuc, Km substrates, luminescence inhibition; Potency, µM (highest dose often 57.5 µM), without a hit: top-dose activity change, negative = inhibition, hits mostly inhibitors; 360,000 tested, 6.9% active; AID 588342;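 further: plate controls were vehicle for no effect and reference inhibitor for full effect; nearly all actives have a fitted effect of over 55% in size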
Target sequence (P08659 whole entry, looked up): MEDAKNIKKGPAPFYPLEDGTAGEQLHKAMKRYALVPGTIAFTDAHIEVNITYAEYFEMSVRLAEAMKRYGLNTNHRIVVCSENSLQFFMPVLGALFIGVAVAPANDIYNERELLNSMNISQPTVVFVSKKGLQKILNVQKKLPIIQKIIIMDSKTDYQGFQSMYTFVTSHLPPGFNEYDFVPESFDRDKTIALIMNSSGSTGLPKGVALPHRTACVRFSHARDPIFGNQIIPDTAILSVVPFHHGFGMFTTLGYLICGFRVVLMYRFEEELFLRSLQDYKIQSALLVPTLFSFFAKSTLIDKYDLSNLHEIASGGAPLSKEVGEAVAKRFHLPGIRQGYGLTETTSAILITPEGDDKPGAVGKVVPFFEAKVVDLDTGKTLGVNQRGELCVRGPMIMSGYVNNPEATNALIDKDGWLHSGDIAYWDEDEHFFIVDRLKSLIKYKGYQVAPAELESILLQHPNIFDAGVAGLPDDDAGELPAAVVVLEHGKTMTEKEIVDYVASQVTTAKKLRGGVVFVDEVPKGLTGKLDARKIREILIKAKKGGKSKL
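Biochemical qHTS of compounds, final roughly 60 µM downward over six points, against 10 nM purified firefly luciferase using Km concentrations of substrates (10 uM D-luciferin, 10 uM ATP) in Tris acetate pH 7.5 buffer; luminescence output.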
Rab9 promoter act = activators of Rab9 promoter | Huh7 Rab9 promoter-luciferase reporter, luminescence, 24 h | 320,000 tested, 2.8% active | Potency, µM (top dose mostly 9.22 µM), without a hit: at the highest dose activation, negative = inhibition, usual class: activators | AID 485297; further: % of control where 0% means no effect; nearly all actives have a fitted effect of over 60% in size
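Cells were plated at 1500 per well in reduced-serum medium with 10% FBS and left 2 h. Compound in DMSO was then added for 24 h at 37 °C. Reporter signal was read by luminescence after 10 min with luciferase detection reagent.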
* hit, by the source's call; [ ] = another dose, or the depositor's remark. In the library only some 7.5% were active in any assay of this set; here they are far more common. The call rests on the fitted dose curve; in most records, active means well fitted curve in the direction sought with a large enough effect; inconclusive means small, poorly fitted or top-dose-only effect, or another doubt; inactive means no such curve, though single readings can be large; an effect the other way counts as inactive or inconclusive. Potency means the concentration at half of the fitted maximal effect.

For Cc1ccc(C)c(C(=O)OCC(=O)Nc2cccc(S(=O)(=O)N3CCCCC3)c2)c1 the results were ELG1 genotox 0%, NPC1 promoter act -10%, FLuc counter 0% and Rab9 promoter act -11%.
CCOC(=O)/C(C#N)=C/c1ccc(SC)cc1 was read as KinaseGlo FLuc -2%, ELG1 genotox 4%, SMN2 splice up -24%, NPC1 promoter act 9%, FLuc counter 13µM* and Rab9 promoter act -3%.
`COc1ccc(CCNC(=O)c2ccc(Cl)cc2)cc1` gave KinaseGlo FLuc -1%, ELG1 genotox 1%, SMN2 splice up -20%, NPC1 promoter act 0%, FLuc counter -17% and Rab9 promoter act -2%.
COc1cc(/C=N/NC(=O)c2ccncc2)ccc1O was read as ELG1 genotox 2%, NPC1 promoter act 2%, FLuc counter -7% and Rab9 promoter act 2%.
For O=C(c1c2c(nc3ccccc13)C(=O)N(C1CCCCC1)C2)N1CCN(c2ccc(F)cc2)CC1 the results were FLuc counter -1%.
`CN(C)c1ccc(NC(=O)CCCc2ccccc2)cc1` gave KinaseGlo FLuc -1%, ELG1 genotox 0.92µM*, SMN2 splice up 16µM*, NPC1 promoter act 4µM*, FLuc counter 2.4µM* and Rab9 promoter act 1.6µM*.
Screening Cc1ccc(C(=O)c2ccc(C(F)(F)F)cc2)cc1 returned ELG1 genotox -2%, NPC1 promoter act -2%, FLuc counter -1% and Rab9 promoter act -2%.
`COc1cc(/C=C2\SC(=S)N(NC(=O)c3ccncc3)C2=O)ccc1O` gave ELG1 genotox 0%, NPC1 promoter act -2%, FLuc counter 17µM* and Rab9 promoter act -14%.
O=C(O)CC(C(=O)O)N1C(=O)/C(=C/c2ccc(-c3nc4ccccc4s3)o2)SC1=S (stereo unspecified) was read as KinaseGlo FLuc 0%, ELG1 genotox 4%, SMN2 splice up 26%, NPC1 promoter act 0%, FLuc counter 19µM* and Rab9 promoter act -7%.
`COc1ccc(/C=C/c2nc(-c3ccccc3O)n[nH]2)cc1OC` gave KinaseGlo FLuc 3%, ELG1 genotox inconclusive, SMN2 splice up inconclusive, NPC1 promoter act inconclusive, FLuc counter 12µM* and Rab9 promoter act inconclusive.
COc1ccccc1N1CCN(c2ncccc2-c2nc(-c3ccc(Cl)cc3)no2)CC1 was read as FLuc counter -14%.
COc1ccccc1/C=C(/C#N)C(=O)O was read as ELG1 genotox 3%, NPC1 promoter act -3%, FLuc counter -3% and Rab9 promoter act -2%.
Screening CCOC(=O)c1c(Nc2ccccc2)sc(/C=C2\C=Nc3ccccc32)c1O returned KinaseGlo FLuc -3%, ELG1 genotox 12%, SMN2 splice up -6%, NPC1 promoter act -4%, FLuc counter 6% and Rab9 promoter act -3%.
Screening O=[N+]([O-])c1ccc(CCO)cc1 returned SMN2 splice up -6%.
COc1ccc(/C=C/C(=O)C(C(N)=O)=C2SCCS2)cc1 was read as KinaseGlo FLuc -2%, ELG1 genotox 5%, SMN2 splice up -72%, NPC1 promoter act 16%, FLuc counter 9.5µM* and Rab9 promoter act 20%.
`O=C1CSC(=Nc2cccc(Cl)c2Cl)N1` gave ELG1 genotox -2%, NPC1 promoter act -5%, FLuc counter -9% and Rab9 promoter act -4%.
Screening COc1ccc(OC)c(NC(=O)[C@@H]2CCCN2C(=O)c2cccs2)c1 returned KinaseGlo FLuc -4%, ELG1 genotox 10%, SMN2 splice up 5.6µM*, NPC1 promoter act -2%, FLuc counter 1% and Rab9 promoter act -2%.
`COc1ccc(NC(=O)c2sc3nc(C)cc(C)c3c2N)cc1` gave ELG1 genotox inconclusive, NPC1 promoter act 1.6µM*, FLuc counter 3.8µM* and Rab9 promoter act 1.3µM*.
Screening S=C(c1ccc(-c2cccc(Cl)c2)o1)N1CCCCC1 returned KinaseGlo FLuc 0%, ELG1 genotox inconclusive, SMN2 splice up 11µM*, NPC1 promoter act 3.5µM*, FLuc counter 2.7µM* and Rab9 promoter act 2.5µM*.
O=C(Nc1cccnc1)c1ccc(Cl)c(Cl)c1 was read as ELG1 genotox 10%, NPC1 promoter act -2%, FLuc counter inconclusive and Rab9 promoter act 4%.
For Cc1ccc(N=Nc2c(C)[nH]n(C(N)=S)c2=O)cc1 the results were KinaseGlo FLuc -2%, ELG1 genotox 16µM*, SMN2 splice up 18µM*, NPC1 promoter act inconclusive, FLuc counter 2.7µM* and Rab9 promoter act 3.2µM*.
Screening O=C1NC(=Nc2ccccc2)S/C1=C/c1cccs1 returned KinaseGlo FLuc -4%, ELG1 genotox inconclusive, SMN2 splice up inconclusive, NPC1 promoter act inconclusive, FLuc counter 11µM* and Rab9 promoter act inconclusive.
CC(NC(=O)Nc1ccc2c(c1)OCO2)C1CCCO1 (stereo unspecified) was read as KinaseGlo FLuc 1%, ELG1 genotox 13%, SMN2 splice up inconclusive, NPC1 promoter act inconclusive, FLuc counter 17µM* and Rab9 promoter act inconclusive.
`Cn1cc(S(=O)(=O)Nc2ccc3c(c2)OCCO3)cn1` gave ELG1 genotox inconclusive, NPC1 promoter act -4%, FLuc counter inconclusive and Rab9 promoter act 12%.
`CCc1nn2c(-c3ccccc3OC)ccnc2c1-c1ccc(F)cc1` gave SMN2 splice up -8% and FLuc counter -13%.
`c1ccc(CSc2nc3ccccc3[nH]2)cc1` gave ELG1 genotox inconclusive, NPC1 promoter act 0.79µM*, FLuc counter 3.4µM* and Rab9 promoter act 0.79µM*.
Screening O=C(NCCc1cccnc1)c1cc(COc2ccc(F)cc2F)on1 returned ELG1 genotox -2%, NPC1 promoter act 3%, FLuc counter -20% and Rab9 promoter act -2%.
N#Cc1ccc(OCc2ccc(C(=O)O)o2)cc1 was read as ELG1 genotox 0%, NPC1 promoter act -5%, FLuc counter inconclusive and Rab9 promoter act 11%.
`O=C1NC(=Nc2cccnc2)S/C1=C\c1cccc(F)c1` gave ELG1 genotox 3%, NPC1 promoter act -1%, FLuc counter 30µM* and Rab9 promoter act 7%.
`S=c1[nH]c(-c2ccccc2)cn1/N=C/c1ccc(Br)cc1` gave KinaseGlo FLuc -1%, ELG1 genotox -9%, NPC1 promoter act 15%, FLuc counter inconclusive and Rab9 promoter act inconclusive.
